Measurements taken from PubChem BioAssay AID1053206 (Broad Institute, 2014).
A number with no mark means an inactive call.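 Rule for the calls: active = compounds lowering delta-delta-Ct, meaning more Pax4 mRNA, with half-max potency at most twice the top tested dose; inconclusive = flat fit dropping 30 to 70 percent, or unreliable fit; inactive = the rest.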

Assay: activators of Pax4 gene expression, dose response, mouse alpha TC1 cells, RT-qPCR, cherry-picks (AID 1053206)
Conditions: Pax4 mRNA qPCR, 6 days, stronger effect = lower value; at 19.5 µM unless noted

SMILES	max activity (delta-delta-Ct)
CO[C@@H](CN(C)Cc1cc(F)ccc1F)[C@@H](C)CN(C(=O)Nc1ccc(C(F)(F)F)cc1)[C@H](C)CO	-0.501% [at 10 µM]
N#Cc1cccc(-c2ccc(C3[C@@H]4CN(C(=O)Nc5ccc(C(F)(F)F)cc5)C[C@H]3N4)cc2)c1 (stereo partly specified)	-0.156%
C[C@H]1CNC(=O)[C@@H](Cc2ccc(C(F)(F)F)cc2)CCn2nncc2COC1	0.001% [at 0.16 µM]
CN(C)C(=O)c1cccc(-c2ccc(C3[C@@H]4CN(Cc5ccccc5F)C[C@H]3N4)cc2)c1 (stereo partly specified)	0.001% [at 5 µM]
C(=C\c1ccc(C2[C@@H]3CN(Cc4ccc5c(c4)OCO5)C[C@H]2N3)cc1)/c1ccccc1 (stereo partly specified)	-0.457%
C/C=C/c1ccc(C2[C@@H]3CN(C(=O)Nc4ccc(C(F)(F)F)cc4)C[C@H]2N3)cc1 (stereo partly specified)	-0.019%
COc1cccc(-c2cccc(-c3nc(C(=O)Nc4ccc(-c5ccccc5)cc4)cc4c3[C@@H](CCO)N(S(=O)C(C)(C)C)C4)c2)c1 (stereo partly specified)	-0.152%
Fc1cccc(CN2C[C@@H]3N[C@H](C2)C3c2ccc(/C=C/c3ccccc3)cc2)c1 (stereo partly specified)	-3.37% [at 21 µM]
C/C=C/c1ccc([C@H]2[C@@H](CO)N3C(=O)CN(Cc4ccc(F)cc4)C[C@@H]23)cc1	-0.008% [at 0.16 µM]
Cc1cccc(-c2ccc(C3[C@@H]4CN(Cc5cccc(F)c5)C[C@H]3N4)cc2)c1 (stereo partly specified)	-2.82%
C[C@@H]1CN([C@@H](C)CO)C(=O)Cc2cc(NC(=O)C3CCCCC3)ccc2O[C@@H]1CN(C)Cc1ccc(Cl)c(Cl)c1	-0.143% [at 1.2 µM]
